TDP43 rescue = qHTS of TDP-43 Inhibitors. Potency, µM (doses to about 46.1 µM), hits mostly activators. TDP-43 expressing yeast growth rescue, BacTiter-Glo, 24 h. actives 1.8% (n = 410,000); note: nearly all actives have a fitted effect of over 50% in size
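Yeast expressing TDP-43 (pregrown in raffinose, seeded at OD600=0.02 in galactose medium) exposed to compounds 24 hr at 30 deg C. Growth read by BacTiter-Glo luminescence; rescue of toxicity appears as increased signal.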
FUS yeast rescue = qHTS for Suppressors of FUS Proteinopathy: Primary screen using FUS-linked yeast assay; S. cerevisiae FUS-expressing, growth rescue, OD600, 24 h; Potency, µM (series often up to 76.6 µM), actives largely listed as activators; actives 0.24% (n = 390,000); note: nearly all actives have a fitted effect of over 55% in size
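Cultures pregrown in 2.5% raffinose medium are shifted to minimal medium containing 2% galactose to express toxic FUS. Compounds are tested at several concentrations. After 24hr at 30C, growth is quantified at 600 nm absorbance.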
aSyn rescue = qHTS of alpha-syn Inhibitors | Potency, µM (series often up to 46.1 µM), usual class: activators | Yeast expressing alpha-synuclein, growth rescue, BacTiter-Glo, 24 h | actives 0.14% (n = 370,000) | AID 652106, 2013; note: nearly all actives have a fitted effect of over 65% in size
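Galactose-induced alpha-syn yeast (OD600=0.02, raffinose-pregrown) + pinned cpd, 24 hr, 30 deg C; growth by BacTiter-Glo luminescence. Growth restoration scores as activation.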
Abeta yeast res = qHTS for compounds that reverse cellular toxicity of Amyloid beta (A-beta) peptide in yeast: Primary Screen. actives 0.063% (n = 410,000). yeast expressing A-beta42, growth rescue, OD600, 48 h; response scale: 0% DMSO, 100% iron-clioquinol control. Potency, µM (series often up to 46.1 µM), hits mostly activators. AID 1347071, 2019; note: nearly all actives have a fitted effect of over 55% in size
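Yeast A-beta toxicity model in growth medium with pinned compounds, 48 h at 30 C; growth read as absorbance at 600 nm. Normalized to FeCl3/clioquinol equimolar mix (positive) and DMSO (negative).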
Hits are given with their value; . = inactive; ? = inconclusive; / = no result given; ! = not confirmed by another sample; [ ] = another dose, or the depositor's remark. Sampled rows, rich in hits. Any-hit rate of the full collection: about 2.1%. Calls come from the whole dose curve; as a rule, active = well fitted curve in the direction sought with a large enough effect; inconclusive = small, poorly fitted or top-dose-only effect, or another doubt; inactive = no such curve, though single readings can be large; an effect the other way counts as inactive or inconclusive.

SMILES	TDP43 rescue	FUS yeast rescue	aSyn rescue	Abeta yeast res
COc1ccccc1-c1nn2c(C3COc4ccccc4O3)nnc2s1 (stereo unspecified)	10µM	.	/	.
CSc1sc(-c2nnc(SCC(=O)Nc3ccccc3)n2C)c2c1C=CCC2	.	.	.	.
Cc1ccc(CNC(=O)CSc2c3c(nc4cc(Cl)ccc24)CCCC3)o1	16µM	?	.	.
Cc1cccc(-c2nnc3n(CCc4ccccc4)c(=O)c4ccccc4n23)c1	?	.	/	.
CCn1c(C)c(C)c2cc(C(=O)N3CCN(c4ccccc4)CC3)ccc21	22µM	?	.	.
CCCn1nc(C(=O)N2CCN(S(=O)(=O)c3ccc(C)c(C)c3)CC2)c2ccccc2c1=O	35µM	?	.	.
CC1=NNC(=O)/C1=C\c1cn(-c2ccccc2)nc1-c1ccc(Cl)cc1	10µM	/	.	.
c1csc(-c2nnc(N3CCCCCC3)c3ccccc23)c1	.	.	.	.
O=C(O)c1cccnc1SCc1cccc(Cl)c1	35µM!	.	.	.
COc1ccc(C(=O)Nc2ccc(N3CCOCC3)c(C(F)(F)F)c2)cc1OC	20µM	.	.	.
CC1(c2nnc(-c3ccc(F)cc3)o2)CC(c2c(Cl)cccc2Cl)=NO1 (stereo unspecified)	35µM	.	.	.
CC(=O)Nc1ccc(-c2csc(NC(=O)c3ccc(C)o3)n2)cc1	.	28µM	.	.
O=Cc1c(NCc2ccccc2F)c2ccccc2[nH]c1=O	11µM	.	.	.
CC(C)c1ccc(NC(=O)N2CCc3nc(NCc4cccc(Oc5ccccc5)c4)ncc3C2)cc1	.	?	.	.
COc1ccc(NC(=O)/C=C/c2cccc(C(F)(F)F)c2)cn1	.	.	.	.
Nc1nc(-c2ccc(NC(=O)c3ccco3)cc2)cs1	.	.	.	.
CCNC(=S)Nc1ccc2c(c1)c(=O)n(C)n2-c1ccc(C(C)(C)C)cc1	.	32µM	.	.
COc1ccccc1CNc1ncnc2c1cnn2-c1ccccc1	16µM	.	.	.
COc1ccc(Nc2ccccc2C(=O)O)cc1	.	.	.	.
CC1SCC(=O)N(CC(=O)NCc2ccccc2)C1=O (stereo unspecified)	.	.	.	.
COc1ccc(Nc2nc(-c3sc(C)nc3C)cs2)c(OC)c1	16µM	.	.	.
COc1ccc(CN2CCN(C(=O)c3ccco3)CC2)cc1	.	.	.	.[9.22 µM]
CCNC(=O)CSc1nc2cc([N+](=O)[O-])ccc2n1-c1cccc(C(F)(F)F)c1	.	.	.	.
CCCOc1ccccc1C1NC(=O)NC(C)=C1C(=O)OCc1ccccc1 (stereo unspecified)	.	.	.	.
Cc1cccc2nc(-c3ccco3)c(Nc3ccc4c(c3)OCCO4)n12	.	.	.	.
SMILES	TDP43 rescue	FUS yeast rescue	aSyn rescue	Abeta yeast res
Cc1cc(C)nc(N/N=C2/CCSc3ccc(F)cc32)n1	.	.	.	.
C=CCOc1ccc(/C=C/C(C)=N\O)cc1	10µM	.	/	.
COc1ccccc1-c1cc(C(F)(F)F)nc(S(C)(=O)=O)n1	35µM	.	.	.
O=C1c2cccc3cccc(c23)C(=O)N1CC1CCN(CC(O)COc2ccc3ccccc3c2)CC1 (stereo unspecified)	.	.	.	.
O=C(Nc1cccc(O)c1)c1cc2nc(-c3ccc(Br)cc3)cc(C(F)(F)F)n2n1	.	.	/	.
CCCCCC(=O)N1C[C@@H](O)[C@H](n2cc(-c3ccc(F)cc3)nn2)C[C@@H]1c1ccc(C)cc1	?	.	?	.
CCOC(=O)C1=C(C)N(CC(C)C)C(=O)/C1=C\c1ccc(OCC(=O)Nc2ccccc2)cc1	18µM	.	.	.
CCN(CC(=O)NCc1ccc(F)cc1)C(=O)Cc1c(F)cccc1Cl	.	.	.	.
O=C(Nc1ccc(Oc2ccccc2)cc1)c1csc(COCCO)n1	13µM	.	.	.
CC1CCN(c2nc(Cl)nc(Nc3ccc([N+](=O)[O-])cc3)n2)CC1	20µM	/	.	.
Cc1cc(C)c(C(N)=O)c(SCC(=O)c2cc(C)c(C)cc2C)n1	.	/	.	.
CC(=O)Oc1ccc(/C=C2/CCc3ccccc3C2=O)cc1	11µM	.	.	.
Cc1cccnc1Nc1nc(-c2ccc(O)cc2O)cs1	22µM	.	?	.
CCCCn1nc(NC(=O)COC)c2cc3ccc(C)cc3nc21	.	.	.	.
CCNc1c(NS(=O)(=O)c2ccc(Cl)s2)c(=O)oc2ccccc12	.	.	.	.
COc1ccc(-c2csc(NC(=O)CCS(=O)(=O)c3ccccc3)n2)c(OC)c1	.	?	.	.
O=C(NC(=S)Nc1cccnc1)c1cccs1	?	.	.	.
COc1ccc(Nc2nc(-c3cccs3)cs2)c(OC)c1	13µM	.	/	.
Cc1ccc(NC(=S)NC(=O)C2CC2)cc1Cl	32µM	.	.	?
COC(=O)c1cc2occc2n1CC(=O)Nc1ccc(OC)c(OC)c1	.	.	.	.
COc1cc2c(cc1OC)CN(C(=O)c1nn(Cc3ccccc3)c(=O)c3ccccc13)CC2	.	/	.	.
O=C(Sc1nnc(-c2ccccc2)o1)N1c2ccccc2Sc2ccccc21	11µM	.	.	?
Cc1nc(SCC(=O)NC2CCCC2)c2oc3ccccc3c2n1	.	.	?	.
CCC1c2ccc(C)n2CCN1C(=O)Nc1cc(Cl)ccc1OC (stereo unspecified)	.	.	.	.
COc1ccc(CCNC(=O)/C=C/c2ccc3ccccc3n2)cc1OC	?	.	.	.
SMILES	TDP43 rescue	FUS yeast rescue	aSyn rescue	Abeta yeast res
CCN(CC)C1=N/C(=C\c2ccc(OC)cc2)C(=O)N1c1ccccc1	22µM	.	.	.
Cc1cc(C)nc(SCC(=O)Nc2nccs2)n1	.	.	.	.
Cc1cc(C)n2cc(CSc3ccccn3)nc2n1	.[9.22 µM]	?	.	.
CN(CC(=O)Nc1ccc(Cl)c(C(F)(F)F)c1)C(=O)c1ccc(N2CCOCC2)c([N+](=O)[O-])c1	.	31.6µM	.	.
Cc1ccc(C)c(S(=O)(=O)Nc2ccc(S(=O)(=O)Nc3ncccn3)cc2)c1	.	.	?	.
COc1cc(/C=N/NC(=O)c2[nH]nc3c2CCc2ccccc2-3)ccc1O	?	.	.	.
N=c1nc(N2CCCCC2)cc(N)n1O	?	.	.	.
NC(=O)Cc1nc(-c2ccc(F)cc2)cs1	.	.	.	.
O=C1OCCC1Sc1nc2cc(Cl)ccc2n1Cc1ccccc1 (stereo unspecified)	35µM	.	.	.
Cc1cc(C)c(C#N)c(Sc2ccc(N)cc2)n1	.	/	.	.
CCc1ccc(S(=O)(=O)N(C(=O)c2ccncc2)c2ccc3oc(C)c(C(=O)OC)c3c2)cc1	20µM	.	/	.
CS(=O)(=O)N1CCC(C(=O)Nc2ccc(Cl)c(C(F)(F)F)c2)CC1	.	.	.	.
